Compounds with a hit are over-represented: about 19% of the library has one in this group of screens.
Pf growth 96h = Primary qHTS for delayed death inhibitors of the malarial parasite plastid, 96 hour incubation. Potency, µM (titrated, usually from 28.7 µM), for inactives: at the top dose activity change, negative = inhibition, usual class: inhibitors. P. falciparum luciferase reporter growth, 96 h. actives 6.9% (n = 320,000). AID 504834, 2011; note: potency is the fitted concentration of half-maximal effect; % is set by controls: 0 for no effect and ±100 for the full control effect
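P. falciparum expressing integrated firefly luciferase, in erythrocytes at 2% hematocrit, 0.05% parasitemia, incubated with compounds 96 h at 37 C, 5% CO2. Growth inhibition read as loss of luminescence; two-generation exposure targets delayed-death apicoplast inhibitors.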
Shiga toxin inh = A qHTS for Small Molecule Inhibitors of Shiga Toxin. Vero cells, Shiga toxin protein synthesis inhibition reporter. inhibition, % at 38.7 µM. actives 9.2% (n = 290,000). AID 2315, 2010; in the data active = inhibition mostly above about 28%, no sharp cut-off; inactive = mostly below about 43%; note: 0% is about no effect
AMA1 RON2 block = qHTS for Inhibitors of AMA1-RON; Towards Development of Antimalarial Drug Lead: Primary Screen; AID 720542, 2013; AlphaScreen AMA1-biotinylated RON2 peptide binding; Plasmodium falciparum AMA1 (3D7) - RON2 peptide interaction; actives 0.2% (n = 360,000); Potency, µM (titrated, usually from 58.2 µM), without a hit: at the highest dose activity change, negative = inhibition, usual class: inhibitors;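 note: potency is the fitted concentration of half-maximal effect; 0% = vehicle wells and -100% = peptide control; nearly all actives have a fitted effect of over 45% in size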
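AMA1 (3D7) with his tag at 25 nM final met compounds first, then biotinylated RON2 peptide at 25 nM; detection used donor plus acceptor beads, 10 µg/mL apiece, read by AlphaScreen after 30 min at room temperature.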
SARS PLpro yeast = qHTS of Yeast-based Assay for SARS-CoV PLP. actives 0.19% (n = 330,000). Potency, µM (doses to about 32.9 µM), for the others: at the highest dose activity, positive = growth rescue, usual class: activators. S. cerevisiae expressing SARS-CoV PLpro, growth rescue; calls by dose curve; note: potency is the fitted concentration of half-maximal effect; 0% is about no effect; nearly all actives have a fitted effect of over 55% in size
Cycloheximide cs = Cycloheximide Counterscreen for Small Molecule Inhibitors of Shiga Toxin; cell reporter, cycloheximide protein synthesis inhibition counterscreen; max response, %; actives 12% (n = 300,000); AID 2314, 2010; in the data active = max response mostly above about 13%, no sharp cut-off; inactive = mostly below about 14%; note: read at 38.3 µM for the half of the compounds with a filed dose; 0% is about no effect
Pf growth 48h = Primary qHTS for delayed death inhibitors of the malarial parasite plastid, 48 hour incubation. Potency, µM (highest dose often 28.7 µM), inactives show at the top dose activity change, negative = inhibition, most hits filed as inhibitors. actives 5.9% (n = 310,000). P. falciparum luciferase growth in erythrocytes, 48 h; note: potency is the fitted concentration of half-maximal effect; % is set by controls: 0 for no effect and ±100 for the full control effect
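Luciferase-expressing parasites in RBCs, 2% Hct / 0.1% parasitemia final; RPMI 1640 + 0.5% Albumax; 37 C, 5% CO2, one generation; luminescence read-out, lower signal = inhibition.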
Starred values were filed as active, the others as inactive; [ ] = dose if it differs, or a comment. Unless noted, calls come from the whole dose curve; as a rule, active = well fitted curve in the direction sought with a large enough effect; inconclusive = small, poorly fitted or top-dose-only effect, or another doubt; inactive = no such curve, though single readings can be large; an effect the other way counts as inactive or inconclusive.

Screening COCCN(CC(=O)Nc1cccc(C)c1C)C(=O)c1cc(-c2cccs2)nn1-c1ccccc1 returned Pf growth 96h -15%, AMA1 RON2 block -5%, SARS PLpro yeast 6% and Pf growth 48h inconclusive.
`Cc1noc(C)c1C(=O)NCc1ccccc1Br` gave Pf growth 96h inconclusive, Shiga toxin inh -3, AMA1 RON2 block -7%, SARS PLpro yeast 1%, Cycloheximide cs 2 and Pf growth 48h 0%.
`Cc1cc(Nc2nc3ccccc3nc2Cl)n(-c2ccccc2C)n1` gave Pf growth 96h 1.5µM*, Shiga toxin inh 16, AMA1 RON2 block 29%, SARS PLpro yeast -34%, Cycloheximide cs -3 and Pf growth 48h 1.5µM*.
For CN(CC(=O)Nc1ccc(N2CCOCC2)cc1)CC(=O)Nc1ccccc1C#N the results were Pf growth 96h 0%, Shiga toxin inh -2, AMA1 RON2 block 58%, SARS PLpro yeast 20%, Cycloheximide cs 8 and Pf growth 48h 10%.
For C/C(=N\NC(=O)CN1CCN(Cc2ccccc2)CC1)c1cccs1 the results were Pf growth 96h 43%, Shiga toxin inh -3, AMA1 RON2 block -9%, SARS PLpro yeast 0%, Cycloheximide cs 1 and Pf growth 48h 54%.
COc1ccc(N/N=C/c2c(C(=O)O)ccc3ccccc23)cc1 was read as Pf growth 96h 7.4µM*, Shiga toxin inh 27*, AMA1 RON2 block 88%, SARS PLpro yeast 4%, Cycloheximide cs 22* and Pf growth 48h 2.6µM*.
`O=C(/C=C/c1ccco1)Nc1cccc(S(=O)(=O)N2CCOCC2)c1` gave Pf growth 96h inconclusive, Shiga toxin inh 13, AMA1 RON2 block -2%[2.32 µM], SARS PLpro yeast 6%, Cycloheximide cs 2 and Pf growth 48h 15%.
Screening CCN(CC)S(=O)(=O)c1ccc(N2CCN(CCOc3ccc(OC)cc3)CC2)nc1 returned Pf growth 96h inconclusive, Shiga toxin inh 23, AMA1 RON2 block -14%, SARS PLpro yeast -1%, Cycloheximide cs -3 and Pf growth 48h inconclusive.
COc1ccccc1C(=O)NNC(=O)c1ccc(NS(=O)(=O)c2cccs2)cc1 was read as Pf growth 96h 9%, Shiga toxin inh -11, AMA1 RON2 block 27%, SARS PLpro yeast -2%, Cycloheximide cs 0 and Pf growth 48h 36%.
Screening CC1CC(C)CN(S(=O)(=O)c2ccc(NC(=O)[C@@H]3CCCN3C(=O)c3cccs3)cc2)C1 (stereo partly drawn) returned Pf growth 96h inconclusive, AMA1 RON2 block -5%, SARS PLpro yeast 2% and Pf growth 48h 12µM*.
Screening Cc1ccc(S(=O)(=O)N2CCC(=O)N(C(COCc3ccccc3)Cc3ccccc3)CC2)cc1 (stereo not drawn) returned Pf growth 96h 10µM*, Shiga toxin inh -8, AMA1 RON2 block 1%, SARS PLpro yeast 3%, Cycloheximide cs 1 and Pf growth 48h 10µM*.
O=C(O)c1ccc(NS(=O)(=O)c2ccc(NC(=O)c3ccccc3Cl)cc2)cc1 was read as Pf growth 96h 6.6µM*, Shiga toxin inh -3, AMA1 RON2 block -9%, SARS PLpro yeast 0%, Cycloheximide cs 1 and Pf growth 48h 22%.
`CCCC(=O)C1=C(O)C(C(=O)OC)C(C)(C)CC1=Nc1ccccc1` (stereo not drawn) gave Pf growth 96h -4%, Shiga toxin inh -27, AMA1 RON2 block 26%, SARS PLpro yeast 1%, Cycloheximide cs -5 and Pf growth 48h 4.1µM*.
For Cc1cccc(N2CCN(c3nc(C)cc(C)c3C#N)CC2C)c1 (stereo not drawn) the results were Pf growth 96h inconclusive, Shiga toxin inh 7, AMA1 RON2 block -7%, SARS PLpro yeast -7%, Cycloheximide cs 0 and Pf growth 48h 25%.
For O=C(CSc1nc(=O)n2ccccc2n1)NCc1ccccc1 the results were Pf growth 96h 5%, AMA1 RON2 block 0%, SARS PLpro yeast 3% and Pf growth 48h -10%.
`COc1ccc([C@@H]2C[C@H]3[C@@H](CN2S(=O)(=O)c2ccccc2)C(=O)C[C@@H](c2cccc4ccccc24)N3S(=O)(=O)c2ccc(C)cc2)cc1` gave AMA1 RON2 block -9%.
For COC(=O)C1=C(c2ccc(-c3ccccc3)c(F)c2)C[C@@H]2CC[C@H]1N2C(=O)N1CCCC1 the results were Pf growth 96h inconclusive, AMA1 RON2 block -20%, SARS PLpro yeast -1% and Pf growth 48h 15µM*.
For Clc1cccc(-c2nc(-c3ccc(-c4nn[nH]n4)cc3)no2)c1 the results were Pf growth 96h 59%, SARS PLpro yeast 0% and Pf growth 48h 91%.
`Cc1ccc(C)c(OCc2cc(C(=O)NC(c3ccccn3)C(F)(F)F)no2)c1` (stereo not drawn) gave AMA1 RON2 block 45%.
O=C(OCC(=O)N(C1CCCCC1)C1CCCCC1)c1ccccc1O was read as Pf growth 96h inconclusive, Shiga toxin inh -5, AMA1 RON2 block 0%, SARS PLpro yeast -5%, Cycloheximide cs -4 and Pf growth 48h inconclusive.
For Cc1ccccc1Nc1nnc(SCC(=O)NC(=O)Nc2ccc3c(c2)OCCO3)s1 the results were Pf growth 96h 67%, Shiga toxin inh 50*, SARS PLpro yeast -12%, Cycloheximide cs 62* and Pf growth 48h 53%.
Screening Cc1ccnc(NC(=O)c2cccc3ccccc23)c1 returned Pf growth 96h 65%, Shiga toxin inh 77*, AMA1 RON2 block 7%, SARS PLpro yeast -8%, Cycloheximide cs 49* and Pf growth 48h 47%.
For Cc1ccc(NC(=O)C2CCN(S(=O)(=O)c3ccc4c(c3)NC(=O)C(C)S4)CC2)cc1Cl (stereo not drawn) the results were Pf growth 96h inconclusive, Shiga toxin inh 2, AMA1 RON2 block -3%, SARS PLpro yeast -1%, Cycloheximide cs -2 and Pf growth 48h 13µM*.
For O=C1C(Cl)=C(N2CCCCC2)C(=O)N1Cc1ccccc1 the results were Pf growth 96h inconclusive, Shiga toxin inh 13, AMA1 RON2 block 77%, SARS PLpro yeast -52%, Cycloheximide cs 4 and Pf growth 48h 6%.
Screening CC1=CC(C)(C)N2C(=O)C3(C(C#N)=C(N)Oc4cc(C)oc(=O)c43)c3cccc1c32 (stereo not drawn) returned Pf growth 96h 15µM*, Shiga toxin inh -7, AMA1 RON2 block -8%, SARS PLpro yeast -2%, Cycloheximide cs -2 and Pf growth 48h inconclusive.
